Laboratory results published in PubChem BioAssay AID1662 (Broad Institute, 2009).
Among all 300,000 compounds or so, about 4,000 (1.3%) were called active.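 How the source made its calls: active means mean replicate score, as percent of positive control median, at least 50; inconclusive means mean below 50 but one replicate at or above 50; inactive means mean and every replicate below 50.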 This excerpt belongs to a sample that is enriched for actives.

Test: kanamycin survival loss of SKKanGAS strain – BacTiter-Glo luminescence, streptokinase expression inhibitor project, primary screen (AID 1662);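 further: strain carries kanamycin resistance gene driven by streptokinase promoter and grows in 40 µg/ml kanamycin; loss of luminescence reflects streptokinase promoter inhibition or plain growth inhibition; 0% = median of DMSO wells and 100% = positive control at its reference dose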
Settings: S. pyogenes SKKanGAS, kanamycin growth, 6 h, at 7.5 µM, active compounds read high
In the case of `CS(=O)(=O)N(Cc1ccccc1Cl)c1ccc(C(=O)NCc2cccnc2)cc1`, the inhibition is reported as -5.28% (inactive). For `CC1(C(=O)NNC(=S)NCC2CCCO2)CC1(Cl)Cl` (stereo not drawn), the inhibition was 2.55% (inactive). With `COC(=O)CNS(=O)(=O)c1ccc(Cc2ccc(S(=O)(=O)NCC(=O)OC)cc2)cc1` the inhibition was 0.851% (inactive). In the case of `CN1CCN(C(=O)CCc2nc(-c3ccc(Cl)cc3)no2)CC1`, the inhibition is reported as -5.8% (inactive). With `CCOC(=O)c1ccc(NC(=O)c2nc[nH]c2C(=O)NCc2ccccc2)cc1` the inhibition was 18.8% (inactive). For `CC(C)C(=O)Nc1cccc(NC(=S)NC(=O)C(c2ccccc2)c2ccccc2)c1`, the inhibition was 22.1% (inactive). With `CN(C)/N=C/c1cc(Cl)cc([N+](=O)[O-])c1O` the inhibition was 0.131% (inactive). In the case of `COC(=O)c1ccc(NC(=O)C23CC4CC(C2)CC(n2cnc(Cl)n2)(C4)C3)cc1`, the inhibition is reported as -3.03% (inactive). In the case of `CCOC(=O)c1ccc2c(c1)nc(SCC(=O)NC(C)C)n2CC`, the inhibition is reported as -3.36% (inactive). In the case of `O=C1/C(=C\c2ccccc2Cl)SC(=S)N1CCC(=O)N1CCCc2ccccc21`, the inhibition is reported as -4.28% (inactive). For `O=c1[nH]c(CSc2ccccc2)nc2c1oc1ccccc12`, the inhibition was -3.16% (inactive). For `Cc1ccccc1Nc1c([N+](=O)[O-])ccc2nonc12`, the inhibition was 4.67% (inactive). For `CCOC(=O)C1=C(C)Nc2sc(C(=O)c3ccc(Br)cc3)c(N)c2C1c1ccc(C(=O)OC)cc1` (stereo not drawn), the inhibition was 22% (inactive). In the case of `C=CCC(C(=O)c1ccccc1)[N+](C)(C)CC=C` (stereo not drawn), the inhibition is reported as 2.59% (inactive). In the case of `CC(=O)NC(Cc1c[nH]c2ccccc12)C(=O)O` (stereo not drawn), the inhibition is reported as 4.27% (inactive). In the case of `C/C(=N\NC(=S)NC(C)C)c1ccc(C(C)(C)C)cc1`, the inhibition is reported as 15.9% (inactive). In the case of `O=c1[nH]cnc2c1c(-c1ccccc1)cn2-c1ccc(F)cc1`, the inhibition is reported as -1.74% (inactive). For `CC(C)Cc1oc(C(=O)O)cc1CN`, the inhibition was 4.13% (inactive). For `O=[N+]([O-])c1c(NCCO)cc(Sc2nc3ccccc3s2)c2nonc12`, the inhibition was 51.8% (active). For `Cc1ccc(S(=O)(=O)NCCc2nnc3ccc(SCc4cccnc4)nn23)cc1`, the inhibition was 4.92% (inactive). With `Cc1cccc(NC(=O)C2CCN(C(=O)NC3CCCCC3)CC2)c1` the inhibition was 3.22% (inactive). For `CC(C)C(=O)Nc1nnc(SCC(=O)N2C(C)CCCC2C)s1` (stereo not drawn), the inhibition was -1.25% (inactive). With `Cc1cc(Cl)c2oc(C(=O)N(C)C(C)c3ccccn3)c(C)c2c1` (stereo not drawn) the inhibition was 8.03% (inactive). For `OC(COc1cccc2ccccc12)CN1CCN(c2ccccn2)CC1` (stereo not drawn), the inhibition was 13.1% (inactive). With `COc1cc(NS(=O)(=O)c2ccc(N=Cc3c(C)[nH]n(-c4ccccc4)c3=O)cc2)nc(OC)n1` the inhibition was 7.41% (inactive). For `CCn1ccnc1CNC(=O)CC1C(=O)NCCN1CCCc1ccccc1` (stereo not drawn), the inhibition was -0.266% (inactive). In the case of `Cc1ccc2nnn(Cc3cccc(C(C)(C)C)c3O)c2c1`, the inhibition is reported as 11.4% (inactive). With `Cc1cc(N2C(=O)C(=O)/C(=C(/O)c3ccccc3)C2c2cccc(Br)c2)no1` (stereo not drawn) the inhibition was 16.7% (inactive). For `CCN1CC(CN(C)Cc2nc(-c3ccc(Cl)cc3)no2)CC1=O` (stereo not drawn), the inhibition was 1.31% (inactive). In the case of `CN(C)CCNc1ccc(-c2n[nH]c(=O)c3ccccc23)cc1[N+](=O)[O-]`, the inhibition is reported as -10.2% (inactive). With `COc1cc2c3c(c1)/C(=C1/SC(=S)NC1=O)C(=O)N3C(C)(C)C=C2C` the inhibition was 61.3% (active). In the case of `COc1ccc(NC(=O)CSc2nc3ccccc3c(=O)n2C)cc1`, the inhibition is reported as -4.23% (inactive). With `O=C(O)CC(Cn1cnnn1)c1ccccc1` (stereo not drawn) the inhibition was -1.95% (inactive). In the case of `O=C(c1ccc(OC2CCN(C(=O)c3cccnc3)CC2)cc1)N1CCCCCC1`, the inhibition is reported as -5.73% (inactive). With `CCOc1ccc2nc(Nc3nc4ccc(NC(C)=O)cc4s3)sc2c1` the inhibition was 62.6% (active). In the case of `O=C(CSc1ccc(-c2ccc(Br)cc2)nn1)NCC1CCCO1` (stereo not drawn), the inhibition is reported as -6.3% (inactive). In the case of `COc1cc(OC)cc(C(=O)NC(=S)N2CCN(c3ccc(C(F)(F)F)cc3[N+](=O)[O-])CC2)c1`, the inhibition is reported as 86.6% (active). In the case of `CCOC(=O)c1ccccc1NS(=O)(=O)c1c(C)nc2sccn2c1=O`, the inhibition is reported as -2.29% (inactive). In the case of `O=C(CC1SC(=Nc2ccccc2F)N(CCN2CCOCC2)C1=O)Nc1ccc(F)cc1F` (stereo not drawn), the inhibition is reported as -5.01% (inactive). In the case of `O=C1CC2(CCCC2)Oc2ccc(Cl)cc21`, the inhibition is reported as 9.19% (inactive). With `NC(=O)NC(=O)CSc1nc2cc([N+](=O)[O-])ccc2n1-c1cccc(C(F)(F)F)c1` the inhibition was 97.7% (active). With `COc1cccc(OC)c1C(=O)NC(=S)Nc1ccc(N2CCOCC2)c(Cl)c1` the inhibition was 4.82% (inactive). For `COc1cc(-c2nnc(NC(=O)C3=COCCO3)o2)cc(OC)c1OC`, the inhibition was 2.37% (inactive). With `COc1cc(OC)c(/C=N/NC(=O)c2ccc([N+](=O)[O-])cc2)cc1Br` the inhibition was -10.8% (inactive). For `CC(C)Cn1c(N)c(C(=O)NCc2cccs2)c2nc3ccccc3nc21`, the inhibition was 88.2% (active). In the case of `COCC(C)n1c(C)cc(C(=O)CSc2cc(C)c3ccccc3n2)c1C` (stereo not drawn), the inhibition is reported as 2.07% (inactive). With `O=C(COC(=O)c1ccccc1)Nc1ccccc1Sc1ccccc1` the inhibition was 58.2% (active). With `CC1COc2ccccc2N1C(=O)c1ccc(F)cc1` (stereo not drawn) the inhibition was 0.0101% (inactive). In the case of `COc1ccccc1OCc1nc2ccccc2s1`, the inhibition is reported as 21% (inactive). For `CC(=O)Nc1ccc(S(=O)(=O)Nc2nc(-c3ccc(C(C)(C)C)cc3)cs2)cc1`, the inhibition was 0.664% (inactive). In the case of `Cc1ccc(-c2nc3ccccc3[nH]2)cc1NC(=O)c1sc2ccccc2c1Cl`, the inhibition is reported as 4.45% (inactive). For `Cc1ccc(NC(=O)c2nc[nH]c2C(=O)N[C@@H](CCCCNC(=O)OC(C)(C)C)C(=O)OC(C)(C)C)cc1`, the inhibition was 76.8% (active). With `COc1ccc(CCNC2=CC(=O)CC(C)(C)C2)cc1` the inhibition was -6.22% (inactive). For `Cn1ccc(=Nc2ccc(NC(=O)c3ccc(N=c4ccn(C)c5ccc([N+](=O)[O-])cc45)cc3)cc2)cc1`, the inhibition was 75.8% (active). In the case of `O=[N+]([O-])c1cc(S(=O)(=O)Nc2cccc(Cl)c2)ccc1N=Nc1c(O)[nH]c2ccccc12`, the inhibition is reported as 59.8% (active). For `CC(C)CCNC(=O)CCNS(=O)(=O)c1ccc(Cl)cc1`, the inhibition was -4.22% (inactive). With `COc1ccc(C(=O)NC2=NCCS2)c(OC)c1` the inhibition was -2.91% (inactive). For `Cc1ccccc1NC(=O)CNc1ccccc1N1CCCCC1`, the inhibition was 9.21% (inactive). With `COC(=O)C1=C(C)NC2=C(C(=O)c3ccccc32)C1c1ccc(-c2ccc(C(=O)O)cc2)o1` (stereo not drawn) the inhibition was 60.6% (active). In the case of `CCOc1cc(/C=C(\C#N)c2nc(-c3cccs3)c(NC(C)=O)s2)ccc1O`, the inhibition is reported as 109% (active). For `COc1cc2ccccc2cc1C(=O)Nc1ccncc1`, the inhibition was -4.59% (inactive). With `CC(=O)Nc1ccc(NC(=S)NC(=O)c2ccc([N+](=O)[O-])c(C)c2)cc1` the inhibition was -0.0689% (inactive). With `COc1cnc(-c2ccccn2)nc1Oc1ccc(C(C)(C)C)cc1` the inhibition was 78.3% (active). In the case of `CCCNC(=O)CCn1cc(-c2ccc(OC)cc2)nc1CCN`, the inhibition is reported as -0.358% (inactive). In the case of `CC(=O)Nc1ccc(NC(=O)C(C)n2c3ccccc3c3nc(=O)cc(C)n32)cc1` (stereo not drawn), the inhibition is reported as 3.43% (inactive). In the case of `O=c1[nH][nH]c(C(F)(F)F)c1C=NCc1ccccc1Cl`, the inhibition is reported as -1.93% (inactive). With `CCOC(=O)c1oc2ccccc2c1NC(=O)c1cccs1` the inhibition was -5.47% (inactive). In the case of `CC[C@H]1OC(=O)[C@H](C)[C@@H](O[C@H]2C[C@@](C)(OC)[C@@H](O)[C@H](C)O2)[C@H](C)[C@@H](O[C@@H]2O[C@H](C)C[C@H](N(C)C)[C@H]2O)[C@](C)(O)C[C@@H](C)[C@@H]2N[C@@H](COCCOC)O[C@H]([C@H]2C)[C@]1(C)O`, the inhibition is reported as 106% (active). For `CSCCC(NS(=O)(=O)c1ccccc1F)C(=O)N1CC=C(c2ccccc2)CC1` (stereo not drawn), the inhibition was -1.43% (inactive). In the case of `COc1cccc(CNC(=O)Cc2csc(Nc3nc(=S)[nH]c4ccccc34)n2)c1`, the inhibition is reported as 5.91% (inactive). For `CC(=O)NC(=S)NNC(=O)c1ccc(Br)cc1`, the inhibition was 79% (active). In the case of `Cc1ccc(-c2nn(-c3ccccc3)cc2/C=N/NC(=O)c2ccc3c(c2)OCO3)cc1`, the inhibition is reported as 11.9% (inactive). In the case of `Cc1ccc(-c2nn(-c3ccccc3)cc2/C=C2\SC(=S)N(CCCCCC(=O)O)C2=O)o1`, the inhibition is reported as 103% (active). In the case of `O=C(Nc1cccc(C(F)(F)F)c1)c1ccc(N2CCNCC2)c([N+](=O)[O-])c1`, the inhibition is reported as -0.102% (inactive). For `CCOCCCNC(=O)c1ccc(CS(=O)(=O)c2cccc(C(F)(F)F)c2)o1`, the inhibition was -1.72% (inactive). For `Cc1cccc(NC(=O)Nc2nnc(-c3ccccc3)o2)c1`, the inhibition was 15% (inactive). For `O=C(Nc1ccccc1-c1nnn(CC(=O)N2CCCc3ccccc32)n1)c1cccc(Cl)c1`, the inhibition was -0.017% (inactive). With `COc1ccccc1NC(=O)CSc1nc2sc3c(c2c(=O)n1-c1ccccc1)CCN(C)C3` the inhibition was -17% (inactive). In the case of `N#CC1(NC(=O)COC(=O)Cc2n[nH]c(=O)c3ccccc23)CCCCC1`, the inhibition is reported as -3.3% (inactive). With `COc1ccc(CCNC(=O)C(=O)NCC2OCCN2S(=O)(=O)c2cccs2)cc1OC` (stereo not drawn) the inhibition was -1.24% (inactive). In the case of `C=CCn1c(C23CC4CC(CC(C4)C2)C3)n[nH]c1=S`, the inhibition is reported as 1.54% (inactive). With `CN1CCN(c2ccc(S(=O)(=O)Nc3ccccc3)cc2[N+](=O)[O-])CC1` the inhibition was -10.6% (inactive). In the case of `COc1ccc(C2CC(c3cccs3)=NN2c2ccccc2)cc1` (stereo not drawn), the inhibition is reported as 11.6% (inactive). With `COc1cccc2sc(NNC(=O)c3nc4ccccc4s3)nc12` the inhibition was 92.6% (active). With `CC1CCCCN1S(=O)(=O)CCNC(=O)c1ccccc1` (stereo not drawn) the inhibition was -1.35% (inactive). With `CC(C)c1nc2cc(C(=O)NC(C)c3cnn(C)c3)ccc2o1` (stereo not drawn) the inhibition was -0.746% (inactive). With `CC(CC(=O)Nc1cc(C(F)(F)F)ccc1Cl)c1ccccc1` (stereo not drawn) the inhibition was 24.4% (inactive). For `CCN1CCN(C(=O)N(Cc2ccc(Cl)cc2)S(=O)(=O)c2ccc(C)cc2)CC1`, the inhibition was -0.707% (inactive). For `Cc1nn(CCCC(=O)NCc2ccccc2Cl)c(=O)c2nccn12`, the inhibition was -6.9% (inactive). In the case of `Cc1cc(C)cc(C(=O)NC2C(=O)N3C(C(=O)O)=C(CSc4nnc(C)s4)CSC23)c1` (stereo not drawn), the inhibition is reported as 96.4% (active). In the case of `O=C1OC(OC(=O)c2ccccc2Br)C(N2CCOCC2)=C1Cl` (stereo not drawn), the inhibition is reported as 35.8% (inactive). In the case of `CC(=O)c1cccc(NC(=O)C2CCN(C(=O)c3ccccc3Cl)CC2)c1`, the inhibition is reported as -0.79% (inactive). In the case of `O=C(Nc1ncc([N+](=O)[O-])s1)C1COc2ccccc2O1` (stereo not drawn), the inhibition is reported as -8.31% (inactive). For `O=C(N/N=C/c1cccc([N+](=O)[O-])c1)c1ccncc1`, the inhibition was 1.34% (inactive). With `Cc1cc(C)c(S(=O)(=O)Nc2c(C)n(C)n(-c3ccccc3)c2=O)cc1[N+](=O)[O-]` the inhibition was 4.05% (inactive). For `CC1=C(C(=O)Nc2ccccc2)C(c2cccs2)C(C#N)=C(SCC#N)N1` (stereo not drawn), the inhibition was 15.4% (inactive). In the case of `O=C(c1cc2ccccc2o1)N1CCN(c2cccc(C(F)(F)F)c2)CC1`, the inhibition is reported as 0.601% (inactive). For `CCC(=C/c1sc2ccc3ccccc3c2[n+]1C)/C=C1\Sc2ccc3ccccc3c2N1C`, the inhibition was 69.5% (active). With `Cn1nc(-c2ccccc2)c(CO)c1Sc1ccccc1` the inhibition was -5.22% (inactive). With `C=CCNC(=O)c1ccc2c3n(nc2c1)-c1ccc(C)cc1CO3` the inhibition was -8.54% (inactive). With `CC(=O)Nc1ccc(NS(=O)(=O)c2ccc3c(c2)NC(=O)CC(=O)N3)cc1` the inhibition was -2.61% (inactive). With `COc1ccc(-c2cn(-c3ccc(OC)cc3)c(=S)[nH]2)cc1` the inhibition was -13.9% (inactive). In the case of `Cc1[nH]n(-c2ccccc2)c(=O)c1CCOC(=O)c1ccc(C(F)(F)F)cc1`, the inhibition is reported as 3.86% (inactive).
